The values that follow come from PubChem BioAssay (Tox21).

A number with no mark means an inactive call. Inconclusive results are not listed. Calls of active or inactive are those of the source. Unless noted, calls follow the shape of the dose curve; as a rule, active = well fitted curve in the direction sought with a large enough effect in the repeat runs; inconclusive = weak or mixed curves; inactive = no such curve, though single readings can be large; an effect the other way counts as inactive or inconclusive.

A short description of experiment [1]: qHTS assay to identify small molecule antagonists of the estrogen receptor beta (ER-beta) signaling pathway - cell viability counter screen (AID 1259382). Also: nearly all actives have a fitted effect of over 55% in size. Also: potency is read from the fitted curve at half-maximal effect.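 As to activity change, negative = cytotoxicity: HEK293T cells carrying ER-beta-UAS-bla reporter stimulated with estradiol; series mostly up to about 92 µM.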 The method, boiled down: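 CellTiter-Glo ATP luminescence measured after the LiveBLAzer read in the same wells; ER-beta-UAS-bla HEK293T cells, 16 hr compound treatment with 1nM 17-beta-estradiol agonist at 37C, 5% CO2.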
In general terms: Quantitative high-throughput screening tests each substance at several concentrations.

Experiment [2] in a line: qHTS assay to identify small molecule agonists or antagonists of the thyroid stimulating hormone receptor (TSHR) signaling pathway - wild type cell line counter screen (AID 1259384; calls by dose curve). An outline of the steps:
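Wild-type Hek293 cells, 800/well, 18 h at 37C, then compound with Ro20-1724 for 30 min RT. cAMP by HTRF (cAMP-d2/anti-cAMP cryptate), 1 h RT, fluorescence read. 15 concentrations, triplicates.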

In experiment [3] the target is Thyrotropin receptor (Homo sapiens) (UniProt P16473). As to the kind of experiment: qHTS assay to identify small molecule antagonists of the thyroid stimulating hormone receptor (TSHR) signaling pathway (AID 1259385; calls by dose curve; also: nearly all actives have a fitted effect of over 20% in size; also: potency is read from the fitted curve at half-maximal effect). The method, boiled down: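 TSHR-HEK293 cells (800/well) plated 18 h, then compounds with Ro20-1724 and TSH at 1.5 ng/mL final, 30 min at room temperature. cAMP quantified by HTRF (cAMP-d2/anti-cAMP-cryptate, 1 h); 15 concentrations in triplicate.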
Chain of Thyrotropin receptor (Homo sapiens) (P16473 whole entry, looked up): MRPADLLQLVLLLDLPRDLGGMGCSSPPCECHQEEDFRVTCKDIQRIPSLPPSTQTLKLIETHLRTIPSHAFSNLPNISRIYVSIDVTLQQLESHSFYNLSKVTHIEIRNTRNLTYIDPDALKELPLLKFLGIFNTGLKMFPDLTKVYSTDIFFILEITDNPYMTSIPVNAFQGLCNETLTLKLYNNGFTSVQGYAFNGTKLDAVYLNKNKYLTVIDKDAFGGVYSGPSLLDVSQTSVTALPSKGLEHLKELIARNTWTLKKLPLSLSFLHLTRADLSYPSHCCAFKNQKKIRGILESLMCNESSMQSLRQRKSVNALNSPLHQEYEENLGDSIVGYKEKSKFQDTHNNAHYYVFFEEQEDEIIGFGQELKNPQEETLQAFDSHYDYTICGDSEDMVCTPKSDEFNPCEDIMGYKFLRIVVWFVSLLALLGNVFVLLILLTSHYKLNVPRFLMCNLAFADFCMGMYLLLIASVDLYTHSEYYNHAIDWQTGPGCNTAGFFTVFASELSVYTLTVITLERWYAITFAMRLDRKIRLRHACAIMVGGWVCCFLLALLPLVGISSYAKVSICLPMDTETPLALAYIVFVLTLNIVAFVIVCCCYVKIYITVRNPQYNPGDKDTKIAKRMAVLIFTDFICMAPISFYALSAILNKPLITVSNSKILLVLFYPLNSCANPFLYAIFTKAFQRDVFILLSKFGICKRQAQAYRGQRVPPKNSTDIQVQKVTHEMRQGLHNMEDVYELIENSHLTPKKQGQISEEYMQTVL

Experiment [4] is described as follows: qHTS assay to identify small molecule agonists of the estrogen receptor alpha (ER-alpha) signaling pathway in the presence of an antagonist - cell viability counter screen (AID 1259386).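 Also: cells exposed to compounds for 22 h at 37 °C before the viability read; nearly all actives have a fitted effect of over 30% in size.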 Also: potency is read from the fitted curve at half-maximal effect. As to activity change, negative = cytotoxicity: series mostly up to about 92 µM. An outline of the steps:
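Using estrogen-depleted VM7Luc4E2 cells, the 15-concentration compound series was applied together with 10.0nM ICI-182,780 and incubated 22hr at 37C/5% CO2. Cell viability was then scored by CellTiter-Fluor.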

Experiment [5] concerns the target Progesterone receptor (Homo sapiens) (UniProt P06401). As to the kind of experiment: qHTS assay to identify small molecule agonists of the progesterone receptor (PR) signaling pathway (AID 1346784; calls by dose curve; also: nearly all actives have a fitted effect of over 30% in size). The method, boiled down: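 Agonist qHTS: compounds pinned onto 3,000 PR-UAS-bla HEK 293T cells per well in charcoal-stripped serum medium, 16hr at 37C, then beta-lactamase activity measured by LiveBLAzer FRET fluorescence after 2 hours at room temperature.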

Experiment [6] has the same target. As to the kind of experiment: qHTS assay to identify small molecule antagonists of the progesterone receptor (PR) signaling pathway (AID 1346795; active = well fitted inhibition curve with a large enough effect in the signal ratio in the repeat runs, not every such curve was filed as active; the % refers to the signal ratio; also: potency is read from the fitted curve at half-maximal effect). An outline of the steps: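 Antagonist mode with agonist R5020 at 1 nM final and 16 hr incubation at 37C. Reporter was beta-lactamase driven by UAS in HEK293T (PR-UAS-bla), 2% charcoal-stripped serum; signal from LiveBLAzer FRET substrate, 2 hr at room temperature.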

A short description of experiment [7]: qHTS assay to identify small molecule antagonists of the progesterone receptor (PR) signaling pathway - cell viability counter screen (AID 1346798). Also: nearly all actives have a fitted effect of over 50% in size. Also: potency is read from the fitted curve at half-maximal effect. As to activity change, negative = cytotoxicity: series mostly up to about 92 µM. The method, boiled down:
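Cytotoxicity read as CellTiter-Glo luminescence (30 min, room temperature) in the same wells as the beta-lactamase readout. HEK293T PR-UAS-bla cells in charcoal-stripped 2% FBS received compound and R5020, then 16 h at 37C, 5% CO2.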

The nature of experiment [8]: qHTS assay to identify small molecule agonists of the progesterone receptor (PR) signaling pathway - cell viability counter screen (AID 1346799; calls by dose curve; also: nearly all actives have a fitted effect of over 45% in size; also: potency is read from the fitted curve at half-maximal effect). An outline of the steps:
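Cytotoxicity measured by CellTiter-Glo luminescence (30 min, RT) in the same wells as the PR beta-lactamase agonist read. Those HEK293T cells had 16 h compound treatment at 37 C in 2% charcoal-stripped FBS medium.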

Experiment [9] is described as follows: qHTS assay to identify small molecule antagonists of the TGF-beta/Smad signaling pathway - cell viability counter screen (AID 1346824). Also: nearly all actives have a fitted effect of over 50% in size. Also: potency is read from the fitted curve at half-maximal effect. The method, boiled down: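 SBE-bla HEK 293T cells, incubated overnight, then compound plus 0.25 ng/mL TGF-beta1 (stock added) for 5 hr at 37 C. Viability was read in the same wells by CellTiter-Glo luminescence after 30 min at room temperature.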

Experiment [10] in a line: qHTS assay to identify small molecule agonists of the TGF-beta/Smad signaling pathway - cell viability counter screen (AID 1346829). Also: nearly all actives have a fitted effect of over 45% in size. Also: potency is read from the fitted curve at half-maximal effect. As to activity change, negative = cytotoxicity: top concentration of the series differs between compounds. An outline of the steps: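 Luminescence from CellTiter-Glo, read after a 30 min room-temperature incubation, gives cell viability of SBE-bla HEK 293T cells treated 5 hr with compounds at 37 C.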
Experiment [11] in a line: qHTS assay to identify small molecule agonists of the TGF-beta/Smad signaling pathway (AID 1346859; active = well fitted activation curve with a large enough effect in the signal ratio in the repeat runs, not every such curve was filed as active; the % refers to the signal ratio; also: series mostly up to about 77 µM). An outline of the steps:
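Fluorescence (ex 405 nm; em 460 and 530 nm) was read 2 h after LiveBLAzer FRET substrate at RT. The preceding compound treatment of overnight-plated SBE-bla HEK293T cells lasted 5 h at 37 C.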

Experiment [12] has as its target Thyrotropin-releasing hormone receptor (Homo sapiens) (UniProt P34981). As to the kind of experiment: qHTS assay to identify small molecule antagonists of the thyrotropin-releasing hormone receptor (TRHR) signaling pathway (AID 1346877; active = well fitted inhibition curve with a large enough effect in the repeat runs, not every such curve was filed as active; also: series mostly up to about 51 µM). The method, boiled down:
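Calcium signal in dye-loaded TRHR/HEK293 cells; compounds added 5 min before TRH (1 nM final); fluorescence monitored 3 min at 1 s steps.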

Experiment [13] shares this target. Description: qHTS assay to identify small molecule agonists of the thyrotropin-releasing hormone receptor (TRHR) signaling pathway (AID 1346891; calls by dose curve; also: series mostly up to about 58 µM). An outline of the steps:
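Agonist-mode intracellular calcium readout: kinetic fluorescence over 3 min at 1 s intervals after compound addition to TRHR-HEK293 cells (18 h seeded, 2 h dye-loaded at 37 C). Fifteen concentrations, triplicates.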

Experiment [14] can be described thus: Caspase-3/7 induction in HepG2 cells by small molecules, qHTS assay (AID 1346978). Also: nearly all actives have a fitted effect of over 15% in size. Also: potency is read from the fitted curve at half-maximal effect. An outline of the steps:
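Wild-type HepG2 cells, 2,000/well, settled 5 hr at 37 C and 5% CO2, then compound-treated for 17 hr; caspase-3/7 activity read by luminescent Caspase-Glo 3/7 after 30 min at room temperature.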

Experiment [15] in a line: Caspase-3/7 induction in CHO-K1 cells by small molecules, qHTS cell viability counter screen (AID 1346979). Also: nearly all actives have a fitted effect of over 35% in size. Also: potency is read from the fitted curve at half-maximal effect. The method, boiled down: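 Cytotoxicity counter screen: CellTiter-Fluor added to compound-treated wild-type CHO-K1 cells at 16 h (37C, 5% CO2), fluorescence measured 1 h later; same wells as caspase-3/7 measurement.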
A short description of experiment [16]: Caspase-3/7 induction in CHO-K1 cells by small molecules, qHTS assay (AID 1346980). Also: nearly all actives have a fitted effect of over 15% in size. The method, boiled down:
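Wild-type CHO-K1 cells exposed to compounds for 17hr at 37 C, 5% CO2. Caspase-3/7 activity then measured by Caspase-Glo 3/7 luminescence after 30min at room temperature.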

The target of experiment [17] is Nuclear receptor subfamily 1 group I member 2 (Homo sapiens) (UniProt O75469). As to the kind of experiment: Human pregnane X receptor (PXR) small molecule agonists, qHTS assay (AID 1346982). Also: nearly all actives have a fitted effect of over 35% in size. Also: potency is read from the fitted curve at half-maximal effect. An outline of the steps: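 Tox21 qHTS; PXR-Luc HepG2; compounds pinned from DMSO; 24 hr, 37 C; ONE-Glo luciferase detection, 30 min room temperature.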
Chain of Nuclear receptor subfamily 1 group I member 2 (Homo sapiens) (O75469 whole entry, looked up): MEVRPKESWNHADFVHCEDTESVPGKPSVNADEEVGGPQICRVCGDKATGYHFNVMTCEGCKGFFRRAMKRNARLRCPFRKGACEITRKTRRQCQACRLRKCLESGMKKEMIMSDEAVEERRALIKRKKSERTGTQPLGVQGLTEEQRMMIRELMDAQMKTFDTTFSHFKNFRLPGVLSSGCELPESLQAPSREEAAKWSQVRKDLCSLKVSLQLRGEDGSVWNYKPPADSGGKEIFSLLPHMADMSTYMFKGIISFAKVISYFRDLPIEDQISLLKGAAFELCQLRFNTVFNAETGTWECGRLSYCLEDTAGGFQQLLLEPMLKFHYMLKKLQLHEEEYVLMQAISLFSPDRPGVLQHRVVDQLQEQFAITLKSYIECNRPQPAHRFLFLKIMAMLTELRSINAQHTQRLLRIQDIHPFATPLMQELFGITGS
A short description of experiment [18]: Human pregnane X receptor (PXR) small molecule agonists, qHTS cell viability counter screen (AID 1346977). Also: nearly all actives have a fitted effect of over 50% in size. Also: potency is read from the fitted curve at half-maximal effect. The method, boiled down:
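Same-well viability read: CellTiter-Fluor added after 23 hr compound exposure, fluorescence measured 1 hr later. Cells were PXR-Luc HepG2 seeded at 2,000/well in 5% charcoal-stripped FBS medium, rested 5 hr before dosing at 37 C.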

A short description of experiment [19]: Caspase-3/7 induction in HepG2 cells by small molecules, qHTS cell viability counter screen (AID 1346981). Also: nearly all actives have a fitted effect of over 30% in size. Also: potency is read from the fitted curve at half-maximal effect. As to activity change, negative = cytotoxicity: series mostly up to about 92 µM. An outline of the steps:
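After a 5-hr attachment period at 37 C and 5% CO2, wild-type HepG2 cells received compounds in DMSO. Sixteen hours later CellTiter-Fluor was dispensed and the fluorescent signal quantified after a further hour.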

For experiment [20], the target named is Estrogen receptor (Homo sapiens) (UniProt P03372). As to the kind of experiment: qHTS assay to identify small molecule agonists of the estrogen receptor alpha (ER-alpha) signaling pathway in the presence of an antagonist (AID 1259383; calls by dose curve; also: top concentration of the series differs between compounds; nearly all actives have a fitted effect of over 15% in size). An outline of the steps: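 Luminescent ERE-luciferase reporter, VM7Luc4E2 cells (endogenous ER-alpha); 10.0nM ICI-182,780 final; 15-point compound titration; 22hr at 37C; ONE-Glo, 30min RT.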
Chain of Estrogen receptor (Homo sapiens) (P03372 whole entry, looked up): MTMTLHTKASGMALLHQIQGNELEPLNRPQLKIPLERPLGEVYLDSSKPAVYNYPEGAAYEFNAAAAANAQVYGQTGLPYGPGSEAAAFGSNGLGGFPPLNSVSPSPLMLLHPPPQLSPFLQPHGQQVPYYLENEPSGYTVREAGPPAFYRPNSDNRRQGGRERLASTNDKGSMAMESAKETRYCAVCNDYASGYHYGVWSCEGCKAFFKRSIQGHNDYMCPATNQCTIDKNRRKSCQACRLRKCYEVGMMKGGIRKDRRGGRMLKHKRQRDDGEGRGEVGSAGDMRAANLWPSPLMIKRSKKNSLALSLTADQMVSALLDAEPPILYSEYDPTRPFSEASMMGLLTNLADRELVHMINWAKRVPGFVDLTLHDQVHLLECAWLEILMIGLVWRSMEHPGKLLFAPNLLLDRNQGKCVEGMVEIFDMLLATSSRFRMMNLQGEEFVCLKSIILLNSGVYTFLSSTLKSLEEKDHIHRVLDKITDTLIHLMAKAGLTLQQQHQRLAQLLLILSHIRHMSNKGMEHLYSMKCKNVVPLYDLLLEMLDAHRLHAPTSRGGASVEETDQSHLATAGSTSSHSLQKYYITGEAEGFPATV
% is scaled to controls: 0 for no effect and ±100 for the full control effect.

Chain of Progesterone receptor (Homo sapiens) (P06401 whole entry, looked up): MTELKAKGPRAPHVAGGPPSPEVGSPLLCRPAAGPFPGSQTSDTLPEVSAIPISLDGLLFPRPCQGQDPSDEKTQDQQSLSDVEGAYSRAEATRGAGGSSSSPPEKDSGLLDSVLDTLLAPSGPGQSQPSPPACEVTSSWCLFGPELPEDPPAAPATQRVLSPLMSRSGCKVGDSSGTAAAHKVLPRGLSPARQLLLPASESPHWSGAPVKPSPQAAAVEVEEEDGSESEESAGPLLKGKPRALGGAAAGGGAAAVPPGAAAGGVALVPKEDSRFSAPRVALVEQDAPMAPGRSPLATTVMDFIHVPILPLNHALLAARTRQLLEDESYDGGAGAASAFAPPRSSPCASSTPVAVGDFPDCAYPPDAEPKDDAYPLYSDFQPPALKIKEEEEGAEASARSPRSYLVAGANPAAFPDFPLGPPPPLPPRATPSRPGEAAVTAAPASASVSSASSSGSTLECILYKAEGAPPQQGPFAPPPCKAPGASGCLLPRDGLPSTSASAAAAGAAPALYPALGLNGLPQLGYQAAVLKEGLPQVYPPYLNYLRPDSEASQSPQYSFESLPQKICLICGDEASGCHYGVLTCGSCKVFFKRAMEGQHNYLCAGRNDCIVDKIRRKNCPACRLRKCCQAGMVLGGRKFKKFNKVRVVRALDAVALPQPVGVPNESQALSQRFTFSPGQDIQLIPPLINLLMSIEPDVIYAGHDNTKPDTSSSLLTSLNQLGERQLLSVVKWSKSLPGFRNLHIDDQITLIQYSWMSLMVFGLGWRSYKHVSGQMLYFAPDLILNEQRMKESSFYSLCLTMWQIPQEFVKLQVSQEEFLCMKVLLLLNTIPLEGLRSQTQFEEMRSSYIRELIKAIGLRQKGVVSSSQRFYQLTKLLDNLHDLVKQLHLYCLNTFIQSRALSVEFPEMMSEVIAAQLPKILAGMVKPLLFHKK
Chain of Thyrotropin-releasing hormone receptor (Homo sapiens) (P34981 whole entry, looked up): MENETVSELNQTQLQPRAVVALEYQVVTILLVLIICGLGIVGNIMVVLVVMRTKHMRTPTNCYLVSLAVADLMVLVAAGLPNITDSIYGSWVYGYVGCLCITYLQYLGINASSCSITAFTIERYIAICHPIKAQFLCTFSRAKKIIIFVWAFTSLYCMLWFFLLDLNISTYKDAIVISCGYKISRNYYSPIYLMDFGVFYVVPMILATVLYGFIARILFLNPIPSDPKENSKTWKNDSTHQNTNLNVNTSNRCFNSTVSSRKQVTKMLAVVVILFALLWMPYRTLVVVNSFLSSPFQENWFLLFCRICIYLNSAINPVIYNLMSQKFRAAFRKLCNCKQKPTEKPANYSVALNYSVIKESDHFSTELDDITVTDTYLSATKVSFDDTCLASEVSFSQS

Turning to `c1ccc2cc3c4ccccc4c4ccccc4c3cc2c1`, the Potency entry in experiment [1], in [2], in [3], in experiment [4], in experiment [6] and in experiment [7] was “inactive” throughout. Moreover, the Potency result in experiment [8], in [9], in experiment [10], in [12], in experiment [13] and in experiment [16] was “inactive” throughout. Also, the molecule was classed as inactive in [5] and in [11]. In addition, the Potency in experiment [14] is 6.89 µM (active); in [15], 27.4 µM (active); in [17], 4.88 µM (active).
Consider `CC(C)=CCC[C@H](C)CC=O`, for which the Potency entry in [1], in experiment [2], in [3], in experiment [4], in experiment [6] and in experiment [7] was “inactive” in each case. In addition, the Potency entry in [8], in experiment [9], in experiment [10], in experiment [18], in experiment [14] and in [15] was “inactive” throughout. For the same molecule, the Potency entry in experiment [16] and in experiment [19] was “inactive” throughout. The molecule was called inactive in experiment [5] and in experiment [11].
With `CCCCCCCCCC[N+](C)(CCCCCCCCCC)CCC[Si](OC)(OC)OC`, the Potency entry in experiment [20], in [2], in [3], in experiment [4], in [6] and in [12] was “inactive” throughout. In addition, the Potency result in [13] and in experiment [17] was “inactive” in each case. The molecule was called inactive in experiment [5] and in experiment [11]. Also, the Potency in [8] was 24.3 µM (active); in experiment [15] it was 30.6 µM (active); in experiment [19] it was 61.1 µM (active).
For `CCCCCN=C(N)N/N=C/c1c[nH]c2ccc(OC)cc12`, the Potency in experiment [1] is 16.8 µM (active); in experiment [3], 29.8 µM (active); in experiment [4], 33.5 µM (active); in experiment [7], 23.7 µM (active); in [8] it was 16.8 µM (active); in experiment [9] it was 26.8 µM (active). Moreover, the Potency in [10] was 23.9 µM (active); in experiment [18], 18.8 µM (active); in experiment [14] it was 11.9 µM (active); in experiment [19], 26.6 µM (active). Moreover, the Potency entry in [2], in [13], in experiment [16] and in experiment [17] was “inactive” throughout.
With `COc1cc([C@@H]2c3cc4c(cc3[C@@H](O[C@@H]3O[C@@H]5CO[C@@H](C)O[C@H]5[C@H](O)[C@H]3O)[C@H]3COC(=O)[C@H]23)OCO4)cc(OC)c1O`, the Potency entry in experiment [1], in experiment [2], in experiment [3], in experiment [4], in [9] and in experiment [10] was “inactive” each time. Moreover, the Potency entry in experiment [16] and in experiment [19] was “inactive” throughout. The outcome in [5] was inactive. Also, the Potency was 24.1 µM (active) in experiment [6] and 53.9 µM (active) in [14].
Turning to `O=C(CCCCCCCCc1cccnc1)N1CCC(C=C(c2ccccc2)c2ccccc2)CC1`, the Potency was 24.3 µM (active) in experiment [1]; 21.7 µM (active) in [6]; 30.6 µM (active) in experiment [7]; 30.6 µM (active) in experiment [8]; 54.9 µM (active) in experiment [9]; 54.9 µM (active) in [10]. Further, the Potency in experiment [17] was 5.45 µM (active). Moreover, the Potency result in experiment [2], in [3], in [12], in experiment [13], in experiment [14] and in experiment [16] was “inactive” each time. Also, in [19], the Potency result was “inactive”.
On to `COc1cc(C(C)C)ccc1C`, for which the activity change, negative = cytotoxicity was -0.566% [at 19 µM] in experiment [1]; -2.95% [at 19 µM] in experiment [4]; -15.7% [at 18.9 µM] in [7]; -8.49% [at 19 µM] in [8]; 6.13% [at 15.8 µM] in [10]; 1.46% [at 19 µM] in experiment [18]. Also, the activity change, negative = cytotoxicity in [15] is -7.98% [at 19 µM]; in experiment [19], -0.801% [at 19 µM]. Moreover, the cAMP activity change in experiment [2] was 3.96% [at 18.9 µM, hits give high values]. Also, the figures for the activity change, negative = inhibition in [3] and in experiment [6] were -0.443% [at 19 µM] and 2.91% [at 18.9 µM], respectively. The activation in experiment [5] was 2.45% [at 19 µM]; in experiment [11], 5.38% [at 15.8 µM]; in experiment [13] it was 0.0321% [at 11.8 µM]; in experiment [17], -14.1% [at 19 µM]. The viability change, negative = cytotoxic in experiment [9] is -0.209% [at 15.8 µM]. Moreover, in experiment [12], the activity, negative = inhibition was -0.302% [at 10.5 µM]. Also, the caspase activation in experiment [14] was 0.0291% [at 19 µM]. In addition, the caspase-3/7 activation in [16] is -1.8% [at 19 µM].
Consider `CN1CCN(CCCN2c3ccccc3Sc3ccc(C(F)(F)F)cc32)CC1`, for which the Potency is 21.1 µM (active) in [1]; 26.6 µM (active) in [3]; 26.6 µM (active) in [7]; 23.7 µM (active) in experiment [18]; 33.5 µM (active) in [15]. Further, the Potency entry in experiment [2], in experiment [9], in [10] and in [14] was “inactive” throughout. Further, the molecule was classed as inactive in experiment [11].
